Compound activity (PubChem)
A549 viability – Nrf2 qHTS screen for inhibitors: counterscreen for cytotoxicity; A549 ARE-Fluc cells, CellTiter-Fluor viability, 18-24 h; Potency, µM (doses to about 46 µM), most hits filed as inhibitors; 390,000 compounds, 0.16% hits
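Cytotoxicity counterscreen: CellTiter-Fluor fluorescence was measured in A549 ARE_Fluc cells after 18-24 h of compound exposure in a concentration series. The subsequent BugLite luminescent read reports ARE-luciferase activity.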
Nrf2 activator – qHTS of Nrf2 Activators | AREc32 ARE-luciferase reporter (MCF7-derived line), luminescence, 24 h | Potency, µM (doses to about 46.1 µM), usual class: activators | 410,000 compounds, 0.31% hits | AID 624171, 2012; also: nearly all actives have a fitted effect of over 65% in size
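Luciferase luminescence (Steady-Glo, 30 min at room temperature) served as the read-out of ARE activation in AREc32 cells treated with compounds for 24 hr at 37 deg C.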
ClpP mod – qHTS Assay for Activators of ClpP; ATP-dependent Clp protease proteolytic subunit (Bacillus subtilis (strain 168)), P80244; AID 651965, 2013; purified B. subtilis ClpP, FRET peptide cleavage, 20 min; Potency, µM (series often up to 57.5 µM); 340,000 compounds, 1.9% hits; active = well fitted falling curve with a large enough effect; inconclusive = small, poorly fitted or top-dose-only effect; inactive = no such curve, though single readings can be large or run the other way; also: the source files actives as falling curves though it sought activators and does not explain the sign; nearly all actives have a fitted effect of over 65% in size
Target sequence (P80244 whole entry, looked up): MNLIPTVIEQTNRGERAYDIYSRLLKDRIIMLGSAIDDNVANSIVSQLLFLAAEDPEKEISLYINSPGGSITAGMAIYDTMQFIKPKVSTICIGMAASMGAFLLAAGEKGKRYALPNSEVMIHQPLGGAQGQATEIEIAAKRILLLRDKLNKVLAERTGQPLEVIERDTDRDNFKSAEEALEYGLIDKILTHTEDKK
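FRET quenching reversal measured ClpP activation: 10 microg/mL B. subtilis ClpP at pH 8 with the FRET-FV decapeptide, read at 430 nm after 320 nm excitation. The 20-min minus 0-min signal was scaled between DMSO/no-enzyme wells and ADEP (5.8 microM final).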
miR-21 act – qHTS Assay for Modulators of miRNAs and/orActivators of miR-21; HeLa miR-21 FLuc reporter, luciferase, 48 h; Potency, µM (doses to about 38.3 µM), usual class: activators; 340,000 tested, under 10 active; AID 2288, 2010;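 also: miR-21 action dims this reporter so a rising signal means less miR-21 action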
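Using DMEM plus 10% FBS, HeLa miR-21-FLuc cells are incubated with test compounds (final up to about 40uM) for 48 hours; firefly luciferase signal is then imaged following reagent-mediated lysis.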
Nrf2 block – Nrf2 qHTS screen for inhibitors; Potency, µM (series often up to 46 µM), hits mostly inhibitors; A549 ARE-Fluc reporter, luciferase luminescence, 18-24 h; 360,000 compounds, 2.1% hits; AID 504444, 2011; also: nearly all actives have a fitted effect of over 60% in size
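Nrf2 activity is the BugLite luminescence, read 15 min after reagent at room temperature, following CellTiter-Fluor cytotoxicity readout (30 min, 37C). Compound titrations were applied for 18-24 h to 5000 A549 ARE_Fluc cells/well in 5% FBS OPTI-MEM.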
IL-2 act – qHTS of IL-2 Activators; activation, % (series mostly up to about 46 µM); 360,000 compounds, 0.065% hits; IL-2 activation reporter assay, cell-based qHTS; stimulated with anti-CD3/CD4/CD28 beads; in transgenic mouse T cells; in the data active = activation above about 50%; inconclusive = mostly about 30% to 49%
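EGFP and DsRed fluorescence is measured by plate cytometry in unstimulated transgenic mouse T cells exposed to compound for 60 minutes, then stimulated 18 hours at 37 degrees C with anti-CD3/anti-CD4 beads plus anti-CD28.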
Of the large screens only hits and unclear results are named; the others gave an inactive call; ! = not confirmed by another sample. Sampled rows, rich in hits. Any-hit rate of the full collection: about 3.7%. Unless noted, calls follow the shape of the dose curve; as a rule, active = well fitted curve in the direction sought with a large enough effect; inconclusive = small, poorly fitted or top-dose-only effect, or another doubt; inactive = no such curve, though single readings can be large; an effect the other way counts as inactive or inconclusive.

Cc1cc(C)c(S(=O)(=O)NCC2CCC(C(=O)NCCc3ccccc3)CC2)c(C)c1 (stereo not drawn)	none (no result: Nrf2 block, IL-2 act)
CCc1cc(=O)oc2cc(OC(C)C(=O)NCC(O)c3ccccc3)c(Cl)cc12 (stereo not drawn)	none
CCCCCOc1ccc(NC(=O)C(=O)NCCCn2ccnc2)cc1	Nrf2 block 9.2µM
COC(=O)c1ccccc1NC(=O)CCC(=O)N1CC(C)Sc2ccccc21 (stereo not drawn)	none (no result: IL-2 act)
COc1ccc(-n2c(C)nc3c(cnn3-c3ccc(C)cc3)c2=O)cc1	Nrf2 block 18.4µM
CCN(CC)CC(C)(C)C(=O)/C=C/c1ccc(/C=C/C(=O)C(C)(C)CN(CC)CC)cc1	A549 viability 16µM, Nrf2 block 21µM (no result: miR-21 act)
O=C(Nc1ccncc1)c1ccc2ccccc2c1	ClpP mod 22µM
Cc1nc(-c2ccc(C(=O)Nc3cccc(F)c3)cc2)cs1	Nrf2 block inconclusive (no result: ClpP mod)
COc1ccc2c(C=Nc3c(C)n(C)n(-c4ccccc4)c3=O)c(O)n(Cc3ccco3)c(=O)c2c1	IL-2 act 65!
CCN1CCN(c2cc(-c3ccccc3)nc3cc(-c4cccc(F)c4)nn23)CC1	A549 viability inconclusive, ClpP mod 25.1µM, miR-21 act inconclusive (no result: Nrf2 block)
CC(OC(=O)c1cccnc1SCc1cc(=O)n2ccccc2n1)c1ccccn1 (stereo not drawn)	none
COc1ccc(NC(=O)c2ccc(-c3csc(C)n3)cc2)cc1	Nrf2 block 20.6µM (no result: ClpP mod)
C#CC[N+](CC)(CC)CC#Cc1ccccc1	Nrf2 block inconclusive
Cc1nc(-c2cccc(NC(=O)c3ccco3)c2)cs1	Nrf2 activator inconclusive
CC(=O)Nc1ccc(Nc2ncnc3c2c(-c2ccccc2)cn3-c2ccccc2)cc1	none (no result: Nrf2 block, IL-2 act)
O=C(O)c1cccc(N/N=C/c2sc(N3CCOCC3)nc2-c2ccccc2)c1	ClpP mod inconclusive, Nrf2 block inconclusive
CCCCCC1CC1C(=O)N/N=C/c1ccc(N(C)C)cc1 (stereo not drawn)	ClpP mod 35µM
Nc1c(C(=O)Nc2nc3ccccc3s2)sc2nc(-c3cccs3)ccc12	A549 viability inconclusive, Nrf2 activator inconclusive, miR-21 act inconclusive, Nrf2 block 21µM
Cc1ccc(Nc2c(-c3ccc(C)o3)nc3ncccn23)cc1	none (no result: ClpP mod)
Cc1ccc(C)c(NS(=O)(=O)c2cc3c(cc2Cl)NC(=O)CO3)c1	A549 viability inconclusive, Nrf2 block 23µM (no result: IL-2 act)
Cc1cc(Cl)ccc1OCCSc1nnc(-c2cccs2)o1	ClpP mod inconclusive (no result: IL-2 act)
CCCCN(CCCC)c1ccc(/C=C/c2ccnc3ccccc23)cc1	none (no result: A549 viability, Nrf2 activator, miR-21 act, Nrf2 block, IL-2 act)
Cc1cc(Cl)nc2nc(Cl)ccc12	none (no result: A549 viability, Nrf2 activator, miR-21 act, Nrf2 block, IL-2 act)
COc1ccccc1NC(=O)c1cc2c(n(-c3ccc(C)cc3)c1=O)CC(C)(C)CC2=O	none (no result: IL-2 act)
Cc1ccc2nc(NC(=O)c3cc(-c4ccco4)nc4ccccc34)sc2c1	ClpP mod 18µM, Nrf2 block 23µM
Nc1ccc(-c2nc3ccc(-c4nc5ccccc5o4)cc3[nH]2)cc1	A549 viability inconclusive, Nrf2 block inconclusive
Cc1cccc(OCC(=O)Nc2ccccc2OCc2cc(=O)n3cc(C)ccc3n2)c1	none (no result: Nrf2 block, IL-2 act)
O=C1NC(c2ccccc2)N=C2Oc3ccccc3C=C12 (stereo not drawn)	Nrf2 activator inconclusive, ClpP mod 11µM, Nrf2 block inconclusive (no result: miR-21 act)
Cc1cc(C)n2nc(CNC(=O)c3cccc(N(C)C)c3)nc2n1	Nrf2 block inconclusive (no result: IL-2 act)
Cc1cccc2[nH]c3c(=O)n(CCN4CCNCC4)cnc3c12	ClpP mod inconclusive (no result: Nrf2 block)
O=C(N/N=C/c1cn[nH]c1-c1ccccc1)c1ccco1	Nrf2 activator 8.9µM (no result: ClpP mod)
Cc1ccc(Cl)cc1N1CCN(C(=O)CCS(=O)(=O)c2ccc3c(c2)NC(=O)CO3)CC1	miR-21 act inconclusive, Nrf2 block 16µM
COc1ccc(C2Nc3ccccc3C(=O)N2Cc2ccco2)cc1COc1ccc(F)cc1 (stereo not drawn)	ClpP mod 25µM, Nrf2 block inconclusive
Cc1ccc(-c2nn(-c3ccccc3)cc2CO)o1	ClpP mod 32µM
COc1ccc(S(=O)(=O)N2CCOC2CNC(=O)C(=O)NCCc2c[nH]c3ccccc23)cc1 (stereo not drawn)	Nrf2 block 7.31µM
Cc1nn(-c2ccc(F)cc2F)c2c1-c1nc(N3CCCC3)ncc1CC2	ClpP mod 32µM, Nrf2 block inconclusive
COc1ccc(-n2nc3c(c2NC(=O)C(=O)NCc2ccccc2)CSC3)cc1	none (no result: Nrf2 block, IL-2 act)
c1ccc(C[n+]2ccc3ccccc3c2)cc1	Nrf2 block inconclusive (no result: miR-21 act)
Cc1nn(C)c(C)c1CN(C)C(=O)c1nn2c(c1Br)NC(c1cccs1)CC2C(F)(F)F (stereo not drawn)	Nrf2 block 8.2µM
Cc1ccc(S(=O)(=O)N2CCOCC2)cc1C(=O)Nc1ccc(N2CCCCCC2)cc1	Nrf2 block 20.6µM (no result: miR-21 act)
O=C(c1cc(COc2ccc3ncccc3c2)on1)N1CCCC(O)C1 (stereo not drawn)	Nrf2 block inconclusive (no result: ClpP mod)
O=C(O)c1cccc(CSc2nnc(-c3ccc(Cl)cc3)o2)c1	Nrf2 block 9.2µM
Cc1ccc2nc(CO)[nH]c2c1	none (no result: A549 viability, Nrf2 activator, miR-21 act, Nrf2 block, IL-2 act)
Cc1cccn2c(=O)c3cc(C(=O)NCCN4CCOCC4)c(=N)n(CCCN4CCOCC4)c3nc12	A549 viability inconclusive (no result: ClpP mod)
CC(C)(C)SCCNC(=O)/C=C/c1ccc([N+](=O)[O-])cc1	none
CC(C)(C)C(=O)Nc1sc2c(c1-c1nc3ccccc3[nH]1)CCCC2	ClpP mod 22µM, Nrf2 block inconclusive
Cc1nc2ccc(C(=O)OC(C)C(=O)c3c(C)[nH]c4ccccc34)cc2nc1C (stereo not drawn)	none (no result: A549 viability, Nrf2 activator, miR-21 act, Nrf2 block, IL-2 act)
COc1ccc(-c2oc3ncn4nc(COc5c(C)cccc5C)nc4c3c2-c2ccc(OC)cc2)cc1	none (no result: IL-2 act)
C/C(=N\NS(=O)(=O)c1ccccc1)c1ccccc1	none (no result: ClpP mod)
Cc1cccc(N2CCN(S(=O)(=O)c3ccc4c(c3)NC(=O)C(C)S4)CC2)c1C (stereo not drawn)	none
O=C1CC(C(=O)Nc2ccccc2)C2(CCCCC2)O1 (stereo not drawn)	none
CCOC(=O)c1c(C)c(C(=O)NCc2ccc(Cl)cc2)c(C)n1CC	none (no result: IL-2 act)
CCOC(=O)c1c(C)oc2nc(C)nc(N3CCN(c4cccc(C(F)(F)F)c4)CC3)c12	ClpP mod inconclusive, Nrf2 block inconclusive (no result: IL-2 act)
Cc1ccc(O)c(NC(=O)c2ccccc2-c2ccccc2C(=O)O)c1	ClpP mod 25.1µM
Cc1ccc(C(=O)Nc2c(C)cc(-c3ccc(Cl)cc3)oc2=O)cc1	ClpP mod 14µM, Nrf2 block inconclusive
CC(C)Oc1ccc(C(=O)Nc2ccc(-c3nc4ccccc4s3)cc2)cc1	none (no result: IL-2 act)
FC(F)(F)c1cc(-c2ccco2)nc(-n2nnc3ccccc32)n1	Nrf2 activator inconclusive, ClpP mod 28µM
